Out of some 310,000 compounds screened, about 14,000 (4.5%) showed an effect of 50% or more. Effects have a minus sign here. The list comes from a sample in which strong results are over-represented; it also holds similar structures and randomly drawn compounds.
What follows are compounds tested against human ether-à-go-go-related gene (hERG) potassium channel (human, UniProt Q12809) (assay: primary screen, population patch clamp on CHO cells stably expressing hERG; higher = less effect of the substance).
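Further: peak tail current of the secondary pulse compared with the same well before compound.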

human ether-à-go-go-related gene (hERG) potassium channel, sequence (Q12809 whole entry, looked up): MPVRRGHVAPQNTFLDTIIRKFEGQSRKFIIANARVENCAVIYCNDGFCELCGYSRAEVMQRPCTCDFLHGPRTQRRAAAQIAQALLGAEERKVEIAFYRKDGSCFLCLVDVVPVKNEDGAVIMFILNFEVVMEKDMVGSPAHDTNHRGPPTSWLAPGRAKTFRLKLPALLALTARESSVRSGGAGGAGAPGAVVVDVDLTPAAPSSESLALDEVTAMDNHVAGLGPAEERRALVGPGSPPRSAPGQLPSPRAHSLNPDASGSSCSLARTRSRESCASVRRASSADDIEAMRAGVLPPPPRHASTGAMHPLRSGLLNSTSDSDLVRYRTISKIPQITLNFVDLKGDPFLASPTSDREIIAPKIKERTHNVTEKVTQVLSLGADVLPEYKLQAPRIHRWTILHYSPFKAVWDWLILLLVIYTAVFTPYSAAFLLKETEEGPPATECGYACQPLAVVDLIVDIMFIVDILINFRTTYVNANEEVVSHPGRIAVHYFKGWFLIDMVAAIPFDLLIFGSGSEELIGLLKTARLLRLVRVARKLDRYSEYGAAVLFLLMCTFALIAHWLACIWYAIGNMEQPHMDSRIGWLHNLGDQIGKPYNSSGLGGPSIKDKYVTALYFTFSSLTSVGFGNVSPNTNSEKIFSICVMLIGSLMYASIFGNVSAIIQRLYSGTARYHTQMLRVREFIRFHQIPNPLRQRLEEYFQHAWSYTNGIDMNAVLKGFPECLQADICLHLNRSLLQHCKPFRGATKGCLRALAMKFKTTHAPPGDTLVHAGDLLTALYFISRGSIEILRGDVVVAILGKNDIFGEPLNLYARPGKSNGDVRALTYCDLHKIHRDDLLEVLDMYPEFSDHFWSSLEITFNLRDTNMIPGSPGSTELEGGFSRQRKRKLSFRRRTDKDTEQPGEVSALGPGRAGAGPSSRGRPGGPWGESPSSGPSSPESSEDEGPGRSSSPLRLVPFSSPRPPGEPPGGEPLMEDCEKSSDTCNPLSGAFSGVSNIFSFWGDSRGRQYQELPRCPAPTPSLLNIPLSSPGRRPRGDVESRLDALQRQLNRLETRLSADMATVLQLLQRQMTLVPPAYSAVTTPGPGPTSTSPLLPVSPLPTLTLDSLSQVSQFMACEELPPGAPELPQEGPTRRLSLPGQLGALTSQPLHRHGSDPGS

Compound	hERG current change (%, negative = inhibition) at 10uM [%]
CCCNC(=O)c1ccc2nc(-c3ccccc3)c(-c3ccccc3)nc2c1	9.38
S=C(Nc1ccccc1)N1CCOCC1	11.5
CC(=O)c1ccc(OCc2cc(C(=O)NC3CCCCC3)no2)cc1	5.17
COc1ccc(NC(=O)CSc2nc3ccccc3c(=O)n2C)cc1	4.53
COc1ccc(-c2cc(C(=O)N3CCN(c4cccc(C)c4C)CC3)c3ccccc3n2)cc1OC	22.9
Cc1ccc(NC(=O)CSc2nc3ccccc3c(=O)n2CC2CCCO2)cc1 (centres unmarked)	0.693
COc1ccc(-[n+]2c(C)cc(/C=C3\Sc4ccccc4N3C)cc2C)cc1.[I-]	-60.2
Cc1cc(C)c(S(=O)(=O)c2ccccc2)c(N(C)C)n1	4.06
CC1CCC(NC(=O)CCS(=O)(=O)c2ccc3c(c2)oc(=O)n3C)CC1 (centres unmarked)	5.15
CCCN1C2CCCC1CC(NC(=O)c1cccc(OC)c1)C2 (centres unmarked)	-16.4
Cc1cc(NC(=O)CSc2nnc(COc3ccccc3)n2Cc2ccco2)no1	2.24
Cc1ccc(S(=O)(=O)n2cnc3cc([N+](=O)[O-])ccc32)cc1C	-19.9
COc1cccc(C(=O)C2CCCN(Cc3cccc(-n4nc(C)cc4C)c3)C2)c1 (centres unmarked)	-59.4
CCN(c1ccc2c(c1)OCO2)S(=O)(=O)c1cc(Br)cc2c1N(C(=O)C1CC1)CC2	8.05
Cc1nn(CC(=O)Nc2ccc(S(=O)(=O)N(C)C)cc2)c(C)c1[N+](=O)[O-]	-5.89
COc1ccc(Cl)cc1NC(=O)CSc1nnc(COc2ccccc2)n1N	-5.96
C[C@@H](C(=O)NCC1CC1)[C@H]1C[C@]1(C)[C@H](NC(=O)OCc1ccccc1)c1ccccc1	-7.08
CCCCCCOC(=O)C(C#N)c1nc2ccccc2nc1N1CCOCC1 (centres unmarked)	1.23
Cc1ccc2c(c1)c1c3n2CCN(CCC(=O)O)C3CCC1 (centres unmarked)	-3.49

Compound	hERG current change (%, negative = inhibition) at 10uM [%]
CCN(c1cccc(C)c1)S(=O)(=O)c1cnc[nH]1	9.23
Oc1ccc(N2CCN(c3ccnc4cc(Cl)ccc34)CC2)cc1	-22.7
CCNC(=S)NCc1ccc(F)cc1	5.03
COc1cccc(CNC(=O)c2ccc(Cl)c(S(=O)(=O)N3CCOCC3)c2)c1	-19.5
CN(C)CCCN(C(=O)c1ccc(S(=O)(=O)N2CCc3ccccc3C2)cc1)c1nc2c(F)cc(F)cc2s1.Cl	-15.2
O=C(NCCCn1ccnc1)c1ccc(Br)c(S(=O)(=O)N2CCOCC2)c1	-7.41
CCn1cc(CN2CCC(n3nccc3NC(=O)CCc3ccccc3)CC2)cn1	2.28
COc1ccc(N(C2CSC2)S(=O)(=O)c2ccccc2)cc1	8.52
Cc1ccc2nc(N(CCN(C)C)C(=O)/C=C/c3cccs3)sc2c1.Cl	-40.3
CCC1(C)Cc2c(sc3nnn(CC(=O)Nc4ccccc4C)c(=O)c23)CO1 (centres unmarked)	-58.4
CCOC(=O)c1cc(-c2ccccc2)n(CC(=O)Nc2ccc(OC)cc2)c1C	6.19
COc1ccccc1N1CCN(CCCCOc2cccc3ccccc23)CC1.Cl	-32.8
O=C(c1ccccc1)N1CCN(c2ncnc3sc4c(c23)CCC4)CC1	-56
COc1ccc(CCNS(=O)(=O)c2ccc(Cl)cc2)cc1OC	-6.54
O=[N+]([O-])c1ccccc1S(=O)(=O)N1CCN(C2CCCC2)CC1	0.58
COc1cc(CN2CCN(C(=O)c3ccc(-c4ccccc4)cc3)CC2)cc(OC)c1OC.O=C(O)C(=O)O	-54.7
COc1cccc(Cl)c1NC(=O)N1CCN(c2ccnc3cc(Cl)ccc23)CC1	-44.1
CCN(CC(=O)Nc1ccccc1OC)C(=O)c1ccc(N(C)S(=O)(=O)c2ccc(C)cc2)cc1	-62.2
CN(Cc1nc(-c2ccccc2)no1)C(=O)c1ccc2c(c1)OCO2	-20.5

Compound	hERG current change (%, negative = inhibition) at 10uM [%]
Cc1cc(C(=O)CSc2nc(N)cc(N)n2)c(C)n1-c1cccc(F)c1	-14.2
COc1ccc(Br)c(C(=O)NNC(=O)c2ccc(NS(=O)(=O)c3cccs3)cc2)c1	12.6
CCCN(CCC)CCCNC(=O)c1ccc(CS(=O)(=O)c2c(Cl)cccc2Cl)o1	-73.1
COC(=O)c1cc(Br)c(=O)n(-c2nccs2)c1	-5.98
Cc1cccc(C(=O)N2CCCC(CCC(=O)N3CCN(c4ccccn4)CC3)C2)c1C (centres unmarked)	-17.3
COc1ccccc1N1CCN(C(=O)c2cc(-c3cccs3)on2)CC1	-22.7
CCOC(=O)C1(Cc2ccccc2)CCCN(Cc2cccc(C(C)=O)c2)C1 (centres unmarked)	-2.24
CS(=O)(=O)c1ccc2nnn(OCC(=O)Nc3ccc(Br)cc3Br)c2c1	7.34
CCCCOc1ccc(C2=CSC3=NCCN23)cc1[N+](=O)[O-]	-71
COc1ccccc1CNC1CCCc2ccccc21.O=C(O)C(=O)O (centres unmarked)	-6.19
CN1CCN(C(=O)C2=C[C@@H](c3coc4ccccc4c3=O)C[C@@H](OCCCCO)O2)CC1	0.749
Cl.c1ccc(CCNCc2ccccc2)cc1	-9.4
CCOc1cccc2sc(N(CCCN(C)C)C(=O)c3ccc(S(=O)(=O)N4CCc5ccccc5C4)cc3)nc12.Cl	13.7
Cc1csc(SC(C)c2nc3scc(-c4ccccc4)c3c(=O)[nH]2)n1 (centres unmarked)	6.61
COC(=O)c1ccccc1OCCCOc1ccc(C=O)cc1OC	-4.02
COC(=O)c1ccc(CSc2nc(C)nc3c2c(=O)n(C)c(=O)n3C)o1	14.7
CC(OC(=O)CCC(=O)c1ccccc1)C(=O)Nc1ccc(F)cc1 (centres unmarked)	-284
NC(=O)CC(NC(=O)Cc1cccc2ccccc12)c1ccc(NCCN2CCCCC2)c([N+](=O)[O-])c1 (centres unmarked)	7.38
